{"source": "PubChem BioAssay AID1745845", "about": "(National Center for Advancing Translational Sciences (NCATS), 2022)", "note": "The whole screen tested about 360,000 compounds, of which about 2,600 (0.72%) were called active. Roughly 5% stayed inconclusive and do not appear here. The sample as a whole holds a higher share of actives than the screen did. A number with no mark means an inactive call. Calls follow the shape of the dose curve; as a rule, active = well fitted inhibition curve with a large enough effect; inconclusive = small, poorly fitted or top-dose-only effect; inactive = no such curve, though single readings can be large or run the other way. % is scaled to controls: 0 for no effect and ±100 for the full control effect; potency is read from the fitted curve at half-maximal effect."}
{"experiment": "Primary qHTS for Inhibitors of ATXN expression; also: nearly all actives have a fitted effect of over 55% in size", "details": "HEK-293 ATXN2-luciferase reporter, luminescence, 24 h; series mostly up to 57 µM; activity change, negative = inhibition: at the top concentration", "how_it_was_run": "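ATXN2-luciferase reporter cells (luciferase flanked by upstream and downstream ATXN2 gene portions) were treated 24 h at 37 °C with compounds at up to 57 uM. SteadyGlo luminescence gave expression; GF-AFC fluorescence gave viability.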", "units": {"activity change, negative = inhibition": "%"}}
{"compound": "CC(C)(C)OC(=O)N1CCC(c2c(C(=O)N3CCc4ccccc4C3)cnn2-c2ccc(F)cc2)CC1", "activity change, negative = inhibition": 3.11}
{"compound": "COC(=O)c1ccccc1NC(=O)c1cc(-c2ccccc2O)no1", "activity change, negative = inhibition": -7.07}
{"compound": "COc1ccc(OC)c(NC(=O)/C=C/c2ccc(C)o2)c1", "activity change, negative = inhibition": 4.77}
{"compound": "CCC(C)N(C(=O)CSc1nnnn1-c1ccccc1OC)C1CCS(=O)(=O)C1", "note": "(stereo not given)", "activity change, negative = inhibition": 1.29}
{"compound": "O=C(NC1CCCCC1)c1ccc(Cn2c(SCc3ccccc3)nc3cccnc32)cc1", "activity change, negative = inhibition": 6.62}
{"compound": "CCOC(=O)[C@]12CCCC=C1N(Cc1cccc3ccccc13)C(=O)[C@H](CC(=O)NCC13CC4CC(CC(C4)C1)C3)C2", "activity change, negative = inhibition": -16.8}
{"compound": "CO[C@H]1O[C@@H]2O[C@@]3(C)CC[C@@H]4[C@@H](C)CC[C@@H]([C@H]1C)[C@@]24OO3", "activity change, negative = inhibition": -21.4}
{"compound": "COc1cccc(CNCCSc2nnnn2C)c1OCc1ccccc1Cl", "activity change, negative = inhibition": 16.1}
{"compound": "CCOC(=O)c1ccc(-c2ccc3ncnc(N(C)Cc4sccc4C)c3c2)o1", "activity change, negative = inhibition": 14.4}
{"compound": "COc1ccc2c(c1)c(=Cc1ccc(N(C)C)cc1)c1cc(-c3ccccc3)[n+](C)n12", "Potency": "8.91 µM (active)"}
{"compound": "CCC(=O)N(CCc1ccccc1)Cc1cc2cc(C)ccc2[nH]c1=O", "activity change, negative = inhibition": 5.99}
{"compound": "COc1cccc(NC(=O)Cn2c(=O)cc(C)c3c(C)nn(-c4cccc(F)c4)c32)c1", "activity change, negative = inhibition": 10.1}
{"compound": "COc1ccc(C(CCNCc2ccccc2F)c2ccc(F)cc2)cc1", "note": "(stereo not given)", "activity change, negative = inhibition": -16.3}
{"compound": "COc1ccccc1CNC(=O)CS(=O)(=O)c1cccc2nsnc12", "activity change, negative = inhibition": 14.6}
{"compound": "CCc1nc2c(OCc3cccc(OC)c3)cccn2c1N(C)C(=O)C(C)C", "activity change, negative = inhibition": 5.52}
{"compound": "O=C(OCC(O)CO)c1ccccc1Nc1ccnc2c(C(F)(F)F)cccc12", "note": "(stereo not given)", "activity change, negative = inhibition": -12.2}
{"compound": "COc1cc(C=CC(=O)O)ccc1O", "activity change, negative = inhibition": -4.31}
{"compound": "O=C(NCCC1=CCCCC1)c1ccc2c(c1)N(Cc1ccccc1F)C(=O)c1ccccc1S2(=O)=O", "activity change, negative = inhibition": -14.3}
{"compound": "Cc1cc(NC(=O)CCC(=O)N(c2cccc(F)c2)C(C(=O)NC2CCCC2)c2ccncc2)no1", "note": "(stereo not given)", "activity change, negative = inhibition": -5.11}
{"compound": "Cc1cn(C)c(CC(=O)NCc2ccc(Cl)cc2)c1C(=O)O", "activity change, negative = inhibition": 12.4}
{"compound": "CCC(C)Cn1c(O)cc2nn(-c3nc4ccccc4s3)c(=O)c-2c1C", "note": "(stereo not given)", "Potency": "14.1 µM (active)"}
{"compound": "CCCCCCCCn1c2c(c(=N)c3c1CCC3)CCCC2", "Potency": "0.891 µM (active)"}
{"compound": "CCCCC(O)(CCCC)C(=O)NN(C(=O)CCl)c1ccccc1", "activity change, negative = inhibition": -25.2}
{"compound": "COc1ccc(CN2C(=O)CC(Cc3ccc(C)cc3)C2=O)cc1OC", "note": "(stereo not given)", "activity change, negative = inhibition": 4.42}
{"compound": "Cc1cccc(C)c1NC(=O)c1ccc(N)cc1", "activity change, negative = inhibition": 9.21}
{"compound": "CC(C)CCNC(=O)CSc1nc2ccccc2nc1Cc1ccc(Cl)cc1", "activity change, negative = inhibition": 8.32}
{"compound": "CCN(CC)CCC(c1ccc2c(c1)OCO2)c1c(OC)cc(OC)c2c(-c3ccccc3)cc(=O)oc12", "note": "(stereo not given)", "Potency": "31.6 µM (active)"}
{"compound": "CC1(C(=O)NCc2cccc3ccccc23)CCN1Cc1ccc(-c2ccccc2)o1", "note": "(stereo not given)", "activity change, negative = inhibition": -26.5}
{"compound": "COCOCCn1cc(CN2CCS(=O)(=O)N(Cc3ccc(-c4ccc(OC)cc4)cc3)C(CC(C)C)C2=O)nn1", "note": "(stereo not given)", "Potency": "28.2 µM (active)"}
{"compound": "CCOC(=O)C1CCN(c2nc3c(S(=O)(=O)c4ccc(CC)cc4)nnn3c3ccc(Cl)cc23)CC1", "activity change, negative = inhibition": 7.33}
{"compound": "CC(C)CC[n+]1ccn(C2=C([O-])c3ccccc3C(=O)/C2=N\\S(=O)(=O)c2ccccc2)c1", "Potency": "31.6 µM (active)"}
{"compound": "CSCCC(c1nnnn1Cc1ccccc1)N1CCN(C/C=C/c2ccccc2)CC1", "note": "(stereo not given)", "activity change, negative = inhibition": -23.7}
{"compound": "CCOC(=O)C1CCN(c2csc3ccc(C)cc3c2=O)CC1", "activity change, negative = inhibition": 18.8}
{"compound": "COc1ccc(C(C#N)=C2C=CC(=NO)c3ccccc32)cc1", "activity change, negative = inhibition": 34}
{"compound": "CN[C@@H]1[C@@H](O)[C@@H](O[C@@H]2[C@H](O)[C@H](O[C@H]3OC(CN)=CC[C@H]3N)[C@@H](N)C[C@H]2N)OCC1(C)O", "note": "(stereo not given in full)", "activity change, negative = inhibition": 12.2}
{"compound": "Cc1ccc(-c2ncc(Cl)cc2-c2ccc(S(C)(=O)=O)cc2)cn1", "activity change, negative = inhibition": 10.3}
{"compound": "COc1cccc2[nH]c(C(=O)NCCc3ccccc3)cc12", "activity change, negative = inhibition": 32.6}
{"compound": "C=C1C(=CC=C2CCC[C@]3(C)[C@@H]([C@H](C)C=C[C@H](C)C(C)C)CC[C@@H]23)C[C@@H](O)C[C@@H]1O", "activity change, negative = inhibition": 104}
{"compound": "O=C(NC1=CC(=O)c2ccccc2C1=O)c1ccccc1", "Potency": "7.94 µM (active)"}
{"compound": "COC(=O)c1ccc2nc(-c3ccc(OC)c(OC)c3)c(Cc3ccccc3)n2c1", "activity change, negative = inhibition": -6.06}
{"compound": "Cc1cc(C)cc(NC(=O)Cn2c(=O)c3ccccc3n3nncc23)c1", "activity change, negative = inhibition": -8.67}
{"compound": "O=[N+]([O-])c1ccc(C=Nc2ccc(Cl)cc2Cl)s1", "Potency": "12.6 µM (active)"}
{"compound": "CCOc1cc(C=C2C(=O)N(c3ccccc3)N=C2C)cc(Cl)c1OCC(=O)OC", "activity change, negative = inhibition": -6.07}
{"compound": "CC=CC[C@@H](C)C(=O)[C@H]1C(=O)N[C@@H](C(C)C)C(=O)N(C)CC(=O)N(C)[C@@H](CC(C)C)C(=O)N[C@@H](C(C)C)C(=O)N(C)[C@@H](CC(C)C)C(=O)N[C@@H](C)C(=O)N[C@H](C)C(=O)N(C)[C@@H](CC(C)C)C(=O)N(C)[C@@H](CC(C)C)C(=O)N(C)[C@@H](C(C)C)C(=O)N1C", "activity change, negative = inhibition": 23}
{"compound": "COc1ccc(Cc2nc3ccc(C(=O)NCc4ccccc4Cl)cc3o2)cc1", "activity change, negative = inhibition": 0.129}
